Experimental data from the supplement of paper PMC6411743.
± gives the standard deviation of the averaged measurements. About 6,500 targets were measured; listed, in parts, are those with the largest changes and a random draw of the rest.

Compound: Nc1ncnc2c1ncn2[C@@H]1O[C@H](COP(=O)(O)OP(=O)(O)OP(=O)(O)O)[C@@H](O)[C@H]1O [adenosine triphosphate]
Assay: NP40-soluble protein abundance relative to vehicle (solubility fold change) (ratio); higher = more soluble protein in presence of ATP
How it was run: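 Eight concentrations, 0.1 to 10 mM, were tested on Jurkat crude lysate for 10 min at room temperature and then 3 min at 37 °C, in three independent experiments. The lysate was solubilised with 0.8% NP40 and benzonase, ultracentrifuged, and the supernatant TMT-labelled for LC-MS/MS. Each value is the fold change against the detergent-processed vehicle in its own replicate, from vsn-normalised intensities.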

UniProt P04406, sequence (P04406 whole entry, looked up, one chain of several): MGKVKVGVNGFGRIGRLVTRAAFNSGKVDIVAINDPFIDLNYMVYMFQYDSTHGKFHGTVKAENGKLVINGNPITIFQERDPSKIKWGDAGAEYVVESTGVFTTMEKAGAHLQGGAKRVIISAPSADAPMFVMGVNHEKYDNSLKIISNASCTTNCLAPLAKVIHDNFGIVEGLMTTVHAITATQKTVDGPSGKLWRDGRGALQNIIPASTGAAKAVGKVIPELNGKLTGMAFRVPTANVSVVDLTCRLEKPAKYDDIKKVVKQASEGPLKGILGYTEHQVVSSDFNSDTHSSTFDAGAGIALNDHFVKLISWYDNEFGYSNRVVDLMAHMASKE
UniProt O75955, sequence (O75955 whole entry, one chain of several): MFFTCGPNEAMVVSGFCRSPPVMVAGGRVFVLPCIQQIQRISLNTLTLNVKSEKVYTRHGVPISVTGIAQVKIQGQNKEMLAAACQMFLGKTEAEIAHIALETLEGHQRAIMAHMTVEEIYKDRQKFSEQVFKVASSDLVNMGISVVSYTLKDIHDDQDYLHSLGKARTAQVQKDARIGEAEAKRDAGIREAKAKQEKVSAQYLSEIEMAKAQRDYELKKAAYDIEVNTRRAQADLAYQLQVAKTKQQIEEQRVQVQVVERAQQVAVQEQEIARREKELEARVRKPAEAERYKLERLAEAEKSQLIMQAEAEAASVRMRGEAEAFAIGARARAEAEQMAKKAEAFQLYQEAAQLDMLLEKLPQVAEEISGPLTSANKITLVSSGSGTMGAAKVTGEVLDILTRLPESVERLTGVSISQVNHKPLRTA
UniProt Q49A26, sequence (Q49A26 whole entry, one chain of several): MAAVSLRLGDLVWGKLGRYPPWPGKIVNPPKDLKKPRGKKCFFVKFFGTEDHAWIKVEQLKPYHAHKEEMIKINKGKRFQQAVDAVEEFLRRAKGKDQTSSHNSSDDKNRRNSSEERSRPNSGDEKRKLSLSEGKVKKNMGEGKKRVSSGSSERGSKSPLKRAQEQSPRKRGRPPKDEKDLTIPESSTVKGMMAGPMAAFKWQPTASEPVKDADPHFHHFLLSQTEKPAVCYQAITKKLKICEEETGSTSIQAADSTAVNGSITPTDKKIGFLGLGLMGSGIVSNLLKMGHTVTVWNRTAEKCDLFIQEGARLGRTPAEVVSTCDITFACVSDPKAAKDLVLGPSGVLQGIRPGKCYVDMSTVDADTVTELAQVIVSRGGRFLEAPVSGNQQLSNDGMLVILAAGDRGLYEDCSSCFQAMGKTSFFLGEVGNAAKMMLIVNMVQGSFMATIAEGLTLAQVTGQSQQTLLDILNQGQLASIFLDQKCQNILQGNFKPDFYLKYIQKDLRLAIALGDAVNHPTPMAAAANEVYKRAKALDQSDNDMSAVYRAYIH
UniProt Q8WYH8, sequence (Q8WYH8 whole entry, one chain of several): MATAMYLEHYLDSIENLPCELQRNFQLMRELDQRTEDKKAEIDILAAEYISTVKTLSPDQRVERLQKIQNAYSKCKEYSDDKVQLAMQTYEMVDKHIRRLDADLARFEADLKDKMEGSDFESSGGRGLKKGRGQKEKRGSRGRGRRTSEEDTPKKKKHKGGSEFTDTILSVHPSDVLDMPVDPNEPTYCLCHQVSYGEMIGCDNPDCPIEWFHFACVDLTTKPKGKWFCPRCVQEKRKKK
UniProt Q12768, sequence (Q12768 whole entry, one chain of several): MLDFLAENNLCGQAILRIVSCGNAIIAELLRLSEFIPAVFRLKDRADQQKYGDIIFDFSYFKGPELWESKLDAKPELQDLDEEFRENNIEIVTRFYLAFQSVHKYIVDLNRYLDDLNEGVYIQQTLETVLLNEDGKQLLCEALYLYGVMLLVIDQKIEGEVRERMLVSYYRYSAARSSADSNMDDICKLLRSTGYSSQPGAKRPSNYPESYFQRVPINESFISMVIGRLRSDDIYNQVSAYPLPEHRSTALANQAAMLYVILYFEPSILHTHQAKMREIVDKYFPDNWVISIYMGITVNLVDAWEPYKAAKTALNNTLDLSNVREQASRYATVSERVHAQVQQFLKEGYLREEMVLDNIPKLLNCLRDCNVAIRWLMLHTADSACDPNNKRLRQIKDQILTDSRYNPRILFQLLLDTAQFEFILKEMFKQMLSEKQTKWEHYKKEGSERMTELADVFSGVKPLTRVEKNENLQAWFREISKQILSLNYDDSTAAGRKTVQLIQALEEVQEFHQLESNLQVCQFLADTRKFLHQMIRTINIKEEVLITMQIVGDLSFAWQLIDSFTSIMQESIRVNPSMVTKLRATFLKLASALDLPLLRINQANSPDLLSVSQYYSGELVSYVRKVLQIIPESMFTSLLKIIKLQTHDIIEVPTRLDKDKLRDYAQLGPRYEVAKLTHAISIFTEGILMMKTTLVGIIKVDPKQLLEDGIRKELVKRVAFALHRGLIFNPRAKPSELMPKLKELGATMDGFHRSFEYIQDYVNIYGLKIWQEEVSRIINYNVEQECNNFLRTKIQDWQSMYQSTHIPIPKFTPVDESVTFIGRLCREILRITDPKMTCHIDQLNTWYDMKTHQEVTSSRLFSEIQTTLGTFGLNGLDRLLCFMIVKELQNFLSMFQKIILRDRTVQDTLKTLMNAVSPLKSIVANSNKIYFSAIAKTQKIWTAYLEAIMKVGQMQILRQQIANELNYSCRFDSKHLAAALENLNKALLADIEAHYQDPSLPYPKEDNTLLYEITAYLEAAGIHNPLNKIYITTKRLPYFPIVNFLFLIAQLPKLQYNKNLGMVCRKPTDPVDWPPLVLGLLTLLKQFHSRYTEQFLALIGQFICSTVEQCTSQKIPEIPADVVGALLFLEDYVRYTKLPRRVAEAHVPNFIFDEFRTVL
UniProt Q6UW02, sequence (Q6UW02 whole entry, one chain of several): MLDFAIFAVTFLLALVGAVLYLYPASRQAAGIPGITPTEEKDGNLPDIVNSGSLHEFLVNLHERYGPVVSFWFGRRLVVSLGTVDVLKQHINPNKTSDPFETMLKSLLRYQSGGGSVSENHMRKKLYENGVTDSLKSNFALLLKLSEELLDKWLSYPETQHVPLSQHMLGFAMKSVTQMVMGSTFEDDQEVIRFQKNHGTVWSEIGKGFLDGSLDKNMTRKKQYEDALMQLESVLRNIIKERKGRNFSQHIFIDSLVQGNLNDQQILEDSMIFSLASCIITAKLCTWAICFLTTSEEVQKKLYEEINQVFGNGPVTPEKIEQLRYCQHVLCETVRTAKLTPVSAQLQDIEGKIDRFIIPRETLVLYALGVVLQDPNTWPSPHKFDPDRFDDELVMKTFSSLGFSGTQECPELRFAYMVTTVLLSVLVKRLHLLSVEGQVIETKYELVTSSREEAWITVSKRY
UniProt B0I1T2, sequence (B0I1T2 whole entry): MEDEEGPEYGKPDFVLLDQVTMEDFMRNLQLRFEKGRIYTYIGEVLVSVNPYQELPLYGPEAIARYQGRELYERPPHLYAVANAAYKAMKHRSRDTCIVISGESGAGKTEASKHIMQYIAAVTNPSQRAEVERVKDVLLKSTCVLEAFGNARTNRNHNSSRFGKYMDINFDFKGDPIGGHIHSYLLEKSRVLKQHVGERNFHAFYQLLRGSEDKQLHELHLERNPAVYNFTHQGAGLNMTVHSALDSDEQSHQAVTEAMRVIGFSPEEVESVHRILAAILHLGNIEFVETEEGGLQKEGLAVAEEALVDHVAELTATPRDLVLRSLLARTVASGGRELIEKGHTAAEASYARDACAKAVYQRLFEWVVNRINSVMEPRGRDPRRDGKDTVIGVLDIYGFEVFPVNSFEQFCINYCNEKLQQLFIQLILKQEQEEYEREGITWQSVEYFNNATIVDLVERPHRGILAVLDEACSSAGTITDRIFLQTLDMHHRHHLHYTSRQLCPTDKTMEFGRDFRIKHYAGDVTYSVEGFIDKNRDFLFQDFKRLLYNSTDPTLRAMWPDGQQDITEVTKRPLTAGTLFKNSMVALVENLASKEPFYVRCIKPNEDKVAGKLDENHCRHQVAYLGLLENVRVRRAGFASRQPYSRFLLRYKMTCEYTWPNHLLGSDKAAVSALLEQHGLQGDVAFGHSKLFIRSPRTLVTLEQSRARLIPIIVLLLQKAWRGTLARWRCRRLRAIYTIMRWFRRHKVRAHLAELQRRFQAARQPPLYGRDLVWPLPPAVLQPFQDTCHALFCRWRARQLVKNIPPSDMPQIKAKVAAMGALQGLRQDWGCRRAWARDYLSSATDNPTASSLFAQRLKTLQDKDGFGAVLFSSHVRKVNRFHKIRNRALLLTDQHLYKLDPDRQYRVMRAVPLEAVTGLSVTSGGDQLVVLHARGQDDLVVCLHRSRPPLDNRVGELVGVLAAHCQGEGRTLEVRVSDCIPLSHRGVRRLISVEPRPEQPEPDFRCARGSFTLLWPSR
UniProt Q8WYJ6, sequence (Q8WYJ6 whole entry, one chain of several): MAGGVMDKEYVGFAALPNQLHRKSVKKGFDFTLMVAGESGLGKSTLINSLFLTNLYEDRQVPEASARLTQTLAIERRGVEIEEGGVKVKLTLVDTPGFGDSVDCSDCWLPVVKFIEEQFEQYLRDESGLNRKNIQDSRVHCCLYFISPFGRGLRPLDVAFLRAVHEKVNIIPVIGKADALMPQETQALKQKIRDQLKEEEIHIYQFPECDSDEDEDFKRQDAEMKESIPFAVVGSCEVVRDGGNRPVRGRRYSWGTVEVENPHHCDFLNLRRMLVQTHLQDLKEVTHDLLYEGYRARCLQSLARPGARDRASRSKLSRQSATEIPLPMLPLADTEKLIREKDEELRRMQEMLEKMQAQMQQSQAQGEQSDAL
UniProt O00151, sequence (O00151 whole entry): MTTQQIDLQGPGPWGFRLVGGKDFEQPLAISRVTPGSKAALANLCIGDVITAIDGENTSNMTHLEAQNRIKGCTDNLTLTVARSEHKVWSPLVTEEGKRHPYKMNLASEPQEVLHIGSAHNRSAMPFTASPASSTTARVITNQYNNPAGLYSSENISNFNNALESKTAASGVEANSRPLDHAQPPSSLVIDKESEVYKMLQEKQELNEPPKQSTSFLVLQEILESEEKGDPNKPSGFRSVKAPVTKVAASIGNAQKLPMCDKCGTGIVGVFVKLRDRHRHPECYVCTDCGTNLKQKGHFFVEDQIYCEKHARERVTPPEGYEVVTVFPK

Target	NP40-soluble protein abundance (concentration: 1mM)	NP40-soluble protein abundance (concentration: 2mM)	NP40-soluble protein abundance (concentration: 4mM)	NP40-soluble protein abundance (concentration: 6mM)	NP40-soluble protein abundance (concentration: 8mM)	NP40-soluble protein abundance (concentration: 10mM)
H3BTR4|Q96BT3 (UniProt Q96BT3)	1.32 ± 0.023	1.41 ± 0.13	1.52 ± 0.21	1.72 ± 0.23	1.68 ± 0.17	1.87 ± 0.17
MYO1G (UniProt B0I1T2)	3.09 ± 0.27	3.32 ± 0.48	3.48 ± 0.58	3.19 ± 0.4	3.7 ± 0.64	3.52 ± 0.5
A0A0C4DGQ5|P04632 (UniProt P04632)	0.9315 ± 0.0081	0.964 ± 0.077	0.923 ± 0.022	0.884 ± 0.039	0.885 ± 0.0089	0.875 ± 0.06
I3L2M1|J3KNL2|Q8WYJ6 (UniProt Q8WYJ6)	0.941 ± 0.031	0.945 ± 0.017	0.948 ± 0.022	0.928 ± 0.033	0.932 ± 0.04	0.941 ± 0.033
D6REA1|Q9H173|D6RIU8 (UniProt Q9H173)	0.922 ± 0.083	0.938 ± 0.046	0.92 ± 0.083	0.929 ± 0.11	0.917 ± 0.063	0.8663 ± 0.0052
HMGN4 (UniProt O00479)	0.97 ± 0.35	1.27 ± 0.44	1.22 ± 0.47	1.67 ± 0.86	1.63 ± 0.72	2.97 ± 2.3
E9PHG5|Q6UW02 (UniProt Q6UW02)	1.11 ± 0.13	1.02 ± 0.16	1.04 ± 0.13	1.02 ± 0.17	1.02 ± 0.1	0.993 ± 0.086
A0A0J9YW36|Q9NZ72|Q9NZ72-2 (UniProt Q9NZ72)	1.03 ± 0.25	1.21 ± 0.52	0.979 ± 0.12	1.18 ± 0.36	0.945 ± 0.1	0.863 ± 0.05
CPNE3 (UniProt O75131)	0.969 ± 0.067	0.983 ± 0.052	0.954 ± 0.054	0.903 ± 0.1	0.951 ± 0.024	0.96 ± 0.024
E9PJI1|Q92993-3|Q92993-4|Q92993|Q92993-2 (UniProt Q92993)	1.06 ± 0.12	0.959 ± 0.11	1.13 ± 0.17	1.1 ± 0.19	1.06 ± 0.21	1.13 ± 0.1
F8WCD0|Q8NC42 (UniProt Q8NC42)	0.964 ± 0.023	0.992 ± 0.013	1.08 ± 0.076	1.03 ± 0.029	0.945 ± 0.021	1 ± 0.076
E7EQI7|Q12768 (UniProt Q12768)	1.06 ± 0.1	1.06 ± 0.075	1.05 ± 0.076	0.962 ± 0.11	1.07 ± 0.068	1.02 ± 0.05
A8MT02|P14678|P14678-2|P14678-3 (UniProt P14678)	1.22 ± 0.14	1.34 ± 0.089	1.47 ± 0.05	1.7 ± 0.26	1.7 ± 0.22	1.63 ± 0.13
E9PJA7|Q9NYF8|Q9NYF8-2|Q9NYF8-3 (UniProt Q9NYF8)	1.31 ± 0.092	1.41 ± 0.056	1.54 ± 0.086	1.7 ± 0.11	1.65 ± 0.07	1.7 ± 0.06
PDLIM1 (UniProt O00151)	0.963 ± 0.054	0.958 ± 0.031	0.944 ± 0.041	0.971 ± 0.016	0.939 ± 0.035	0.919 ± 0.036
A0A0D9SEU5|Q6VN20|Q6VN20-3|R4GMX8 (UniProt Q6VN20)	0.968 ± 0.017	0.944 ± 0.05	0.979 ± 0.02	0.996 ± 0.11	0.935 ± 0.028	0.951 ± 0.036
J3KTD6|Q96GD4|Q96GD4-5 (UniProt Q96GD4)	1.37 ± 0.16	1.47 ± 0.18	1.6 ± 0.16	1.58 ± 0.25	1.71 ± 0.032	1.76 ± 0.072
F8W9X7|Q567U6 (UniProt Q567U6)	0.974 ± 0.012	0.962 ± 0.017	0.959 ± 0.024	0.935 ± 0.015	0.951 ± 0.016	0.943 ± 0.028
H3BSH7|Q969X6|Q969X6-3 (UniProt Q969X6)	1.1 ± 0.14	1.21 ± 0.03	1.26 ± 0.058	1.425 ± 0.0083	1.46 ± 0.084	1.78 ± 0.047
E9PEN0|Q8WYH8|Q8WYH8-2 (UniProt Q8WYH8)	1.15 ± 0.2	1.3 ± 0.29	1.36 ± 0.18	1.5 ± 0.16	1.85 ± 0.6	1.86 ± 0.39
UniProt O00560|O00560-2	0.95 ± 0.073	0.946 ± 0.041	0.937 ± 0.04	0.896 ± 0.077	0.9459 ± 0.0062	0.957 ± 0.031
H0YM92|J3KMZ9|P01130|P01130-5|H0YMD1|P01130-4 (UniProt P01130)	0.962 ± 0.026	0.977 ± 0.016	0.981 ± 0.023	0.966 ± 0.029	0.9771 ± 0.0072	0.987 ± 0.016
E7EUT5|P04406 (UniProt P04406)	1.01 ± 0.012	0.959 ± 0.074	0.9969 ± 0.0069	0.939 ± 0.043	0.954 ± 0.024	0.944 ± 0.059
A0A0A0MSK4|Q86YR5|Q86YR5-4 (UniProt Q86YR5)	0.972 ± 0.037	0.99 ± 0.074	0.9991 ± 0.0089	1.018 ± 0.0076	0.96 ± 0.021	0.981 ± 0.05
K7EK70|Q49A26 (UniProt Q49A26)	1.18 ± 0.095	1.25 ± 0.1	1.38 ± 0.1	1.45 ± 0.083	1.57 ± 0.16	1.76 ± 0.081
DYNC1LI2 (UniProt O43237)	0.947 ± 0.049	0.939 ± 0.049	0.905 ± 0.047	0.959 ± 0.14	0.92 ± 0.075	0.932 ± 0.032
A2ABJ5|O75955|A0A140T9R1 (UniProt O75955)	1.03 ± 0.047	0.948 ± 0.029	0.926 ± 0.012	0.925 ± 0.11	0.931 ± 0.071	0.916 ± 0.052
J3KQ34|Q9H9Q2 (UniProt Q9H9Q2)	0.89 ± 0.097	0.87 ± 0.04	0.855 ± 0.072	0.873 ± 0.093	0.878 ± 0.032	0.77 ± 0.1
UniProt O15169|O15169-2	1.05 ± 0.17	0.887 ± 0.14	0.982 ± 0.19	1.07 ± 0.18	1 ± 0.047	1.15 ± 0.21
G3XAC1|Q9BXS9|Q9BXS9-3|Q9BXS9-7|A0A0C4DFT5|Q9BXS9-4|Q9BXS9-5 (UniProt Q9BXS9)	0.909 ± 0.018	0.891 ± 0.037	0.918 ± 0.073	0.885 ± 0.022	0.867 ± 0.074	0.863 ± 0.071
